CIT2 TOR yeast: modulators of CIT2-GFP expression in yeast, primary screen, S. cerevisiae, GFP fusion, multiplex flow cytometry, MLPCN library. S. cerevisiae CIT2-GFP strain, 3 h; 100 means same as DMSO wells. GFP response vs DMSO, % at 10 µM. 0.065% of 320,000 active;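 active means GFP response relative to DMSO above a set limit, near the screen mean plus 3 SD, cut at about 150% in these data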;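 further: ratio of well median GFP fluorescence to mean of DMSO wells on the plate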
LAP4 TOR yeast: modulators of LAP4-GFP expression in yeast, primary screen, S. cerevisiae, multiplex flow cytometry, MLPCN library. 3 h; median GFP as percent of DMSO wells. 0.34% of 320,000 active. GFP response vs DMSO, % at 10 µM;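 active means GFP response vs DMSO above a set limit, about the screen mean plus 3 SD, cut at about 150% in these data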
MEP2 TOR yeast: modulators of MEP2-GFP levels in yeast, primary screen, S. cerevisiae, multiplex flow cytometry, MLPCN library. GFP response vs DMSO, % at 10 µM. S. cerevisiae MEP2-GFP strain, 3 h; 100% = DMSO control level. 0.51% of 330,000 active;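 active means GFP response versus DMSO above a set limit, roughly screen mean plus 3 SD, cut at about 180% in these data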;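 further: median GFP fluorescence of the barcode-gated MEP2-GFP cells per well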
AGP1 TOR yeast: modulators of AGP1-GFP expression in yeast TOR pathway, primary screen, cell-based, multiplex flow cytometry, S. cerevisiae, MLPCN library. 3 h; GFP as percent of DMSO wells. GFP response vs DMSO, % at 10 µM. 0.02% of 320,000 active. AID 2066, 2009;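 active means GFP response relative to DMSO above a set limit, near screen average plus 3 SD, cut at about 150% in these data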;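 further: median GFP channel fluorescence of the gated AGP1 strain per well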
RPL19A TOR yeast: RPL19A-GFP expression modulators in yeast, primary screen, cell-based, S. cerevisiae, multiplex flow cytometry, MLPCN | S. cerevisiae RPL19A-GFP strain, 3 h; stronger effect = lower value | 0.3% of 330,000 active | AID 2025, 2009 | percent response vs DMSO, % at 10 µM;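 active means percent response vs DMSO below 50%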;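 further: median channel GFP fluorescence of the barcoded RPL19A-GFP strain; ratio of sample median GFP to plate DMSO average so 100% = DMSO; lower means less RPL19A-GFP as with rapamycin TOR inhibition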
LAP4 cherry2: LAP4-GFP expression modulators in yeast, confirmation, cell-based, second cherry pick, flow cytometry; shares compounds with LAP4 TOR yeast; S. cerevisiae LAP4-GFP strain, 3 h; GFP response vs DMSO, % at 10 µM; 20% of 590 active; AID 2621, 2010;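 active means GFP signal as percent of the solvent control above about 150%, meaning raised reporter expression, limit read from the data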;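 further: ratio of well median GFP fluorescence to plate DMSO mean so 100% = DMSO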
MEP2-GFP pick2: modulators of MEP2-GFP levels in yeast, confirmation, S. cerevisiae, flow cytometry GFP, second cherry picks | shares compounds with LAP4 TOR yeast | S. cerevisiae MEP2-GFP strain, 3 h | GFP response vs DMSO, % at 10 µM | 10% of 590 active;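 active means GFP signal above 150% of the solvent control wells, that is a rise of more than half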;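 further: median channel GFP fluorescence of all gated yeast cells per well; ratio of median GFP to plate DMSO average so 100% = DMSO level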
RPL19A-GFP pick2: RPL19A-GFP modulators in TOR pathway yeast, confirmation, cell-based, S. cerevisiae, flow cytometry, second cherry pick; shares compounds with LAP4 TOR yeast; S. cerevisiae RPL19A-GFP strain, 3 h; stronger effect = lower value; 100% means same as DMSO wells; GFP response vs DMSO, % at 10 µM; 3% of 590 active;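 active means under 65% GFP response relative to DMSO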;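 further: median GFP channel fluorescence per well over the all cells gate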
CIT2-GFP pick2: modulators of CIT2-GFP expression in yeast, confirmation, flow cytometry, second cherry pick, single plex; S. cerevisiae CIT2-GFP strain, 3 h; DMSO control wells read 100%; GFP response vs DMSO, % at 10 µM; AID 2624, 2010; 8% of 590 active; shares compounds with LAP4 TOR yeast;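 active means GFP response vs DMSO above about 150%, limit read from the data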;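 further: median green fluorescence per well over all gated yeast cells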
AGP1 GFP CP2: AGP1-GFP expression modulators, hit retest, confirmation, cell-based, flow cytometry, S. cerevisiae, cherry pick set 2. shares compounds with LAP4 TOR yeast. S. cerevisiae AGP1-GFP strain, 3 h. percent response vs DMSO, % at 10 µM. 590 tested, under 10 active. AID 2643, 2010;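 active means over 150 percent of DMSO response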;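 further: median GFP channel fluorescence over all cells without mother daughter split; sample median GFP divided by mean DMSO control so 100% equals DMSO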
s288c autofluor: compound autofluorescence in yeast s288c, dose response, artefact control for yeast TOR pathway GFP screen, s288c strain; shares compounds with LAP4 TOR yeast; S. cerevisiae s288c, 520 nm autofluorescence, flow cytometry, 3 h; stronger effect = higher value; zero means same as solvent-only cells; fluorescence change (kMESF span) at 33 µM; 610 tested, under 10 active;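 active means fluorescence span over the dose series, or activity score, above about 33, limit read from the data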
Active calls of the source: *; · = no result shown. A selection: hits, their analogues and other compounds. The true share with any hit is near 0.93%.

SMILES	CIT2 TOR yeast	LAP4 TOR yeast	MEP2 TOR yeast	AGP1 TOR yeast	RPL19A TOR yeast	LAP4 cherry2	MEP2-GFP pick2	RPL19A-GFP pick2	CIT2-GFP pick2	AGP1 GFP CP2	others
O=C(CCCOc1ccc(Cl)cc1Cl)N1CCC2(CC1)OCCO2	90.7	107.3	109.2	97.7	99.4	·	·	·	·	·
CN(C)C(=O)Oc1ccc2nnc3ccnn3c2c1	105.3	97.9	100.5	100.6	107.2	·	·	·	·	·
CN(C)C(=S)SSC(=S)N(C)C	71.1	200.7*	91.7	75.8	93.7	128.8	106.5	95.0	109.7	93.5
Nc1ccc2ccc3cccc[n+]3c2c1	191.5*	147.6	224.3*	111.2	119.5	·	·	·	·	·	s288c autofluor=14.7
CCCCn1c(O)c(C(C)=Nc2ccc3c(c2)CCC3)c(=O)[nH]c1=O	113.1	103.0	90.7	114.3	93.4	·	·	·	·	·
C=C1C(O)[C@@H]2O[C@]3(CC[C@H](/C=C/C(C)[C@@H]4CC(C)=CC5(O[C@H](C[C@@](C)(O)C(=O)O)CCC5O)O4)O3)CC[C@H]2O[C@@H]1C(O)CC(C)[C@H]1OC2(CCCCO2)CCC1C (stereo partly specified)	50.4	266.5*	83.9	80.2	98.1	268.3*	124.8	124.4	86.0	102.7	s288c autofluor=0.4
O=C1NC(=O)C(CCc2ccncc2)(C2CCCCC2)C(=O)N1	82.1	103.1	99.5	76.6	100.1	·	·	·	·	·
C=C1C(=O)O[C@@H]2C[C@@H](C)[C@H]3C=CC(=O)[C@]3(O)C[C@@H]12	54.3	90.8	206.9*	25.8	99.1	102.2	103.1	99.3	100.1	98.6
C[n+]1c(-c2ccccc2)c2cc(N)ccc2c2ccc(N)cc21	84.9	90.1	96.1	82.0	92.8	·	·	·	·	·
CCC(Oc1cc(Cl)ccc1Cl)C(=O)N1CCC2(CC1)OCCO2 (stereo unspecified)	167.4*	102.6	120.5	121.5	107.9	98.1	101.5	100.4	100.7	102.0
NS(=O)(=O)c1ccc(-c2ccc(C=C3C(=O)NC(=O)NC3=O)o2)cc1	87.5	113.0	104.1	81.1	90.1	·	·	·	·	·
CCCc1c(C)nc(SCC(=O)C(C)(C)C)nc1OC(=O)N(C)C	91.5	94.7	93.9	94.8	97.1	·	·	·	·	·
O=C1NC(=O)C(=Cc2ccc(SC3CCCCC3)o2)C(=O)N1	53.2	141.6	84.2	51.7	60.5	120.2	134.8	68.5	75.8	69.0
